Shiga inhibitor: A qHTS for Small Molecule Inhibitors of Shiga Toxin; Vero cells, Shiga toxin protein synthesis inhibition reporter; inhibition, % at 38.7 µM; 290,000 tested, 9.2% active; AID 2315, 2010; in the data active = inhibition mostly above about 28%, no sharp cut-off; inactive = mostly below about 43%
Cycloheximide cs: Cycloheximide Counterscreen for Small Molecule Inhibitors of Shiga Toxin; cell reporter, cycloheximide protein synthesis inhibition counterscreen; max response, %; 300,000 tested, 12% active; AID 2314, 2010; in the data active = max response mostly above about 13%, no sharp cut-off; inactive = mostly below about 14%; also: read at 38.3 µM for the half of the compounds with a filed dose
Giardia FBPA inh: qHTS Assay for Inhibitors of Fructose-1,6-bisphosphate Aldolase from Giardia Lamblia; purified Giardia FBPA; A8B2U2; Potency, µM (top dose mostly 59.6 µM), actives largely listed as inhibitors; 290,000 tested, 0.71% active; also: nearly all actives have a fitted effect of over 55% in size
Target sequence (A8B2U2 whole entry, looked up): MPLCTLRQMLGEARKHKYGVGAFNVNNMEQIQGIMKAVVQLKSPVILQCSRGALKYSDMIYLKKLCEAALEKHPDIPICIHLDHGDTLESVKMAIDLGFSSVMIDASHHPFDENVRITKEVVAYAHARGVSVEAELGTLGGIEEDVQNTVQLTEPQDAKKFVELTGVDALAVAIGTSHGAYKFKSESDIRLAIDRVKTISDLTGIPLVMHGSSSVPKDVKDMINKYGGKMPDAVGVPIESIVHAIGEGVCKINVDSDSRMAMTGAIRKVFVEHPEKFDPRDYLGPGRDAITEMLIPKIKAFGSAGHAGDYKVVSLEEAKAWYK
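Giardia FBPA (40 nM reagent) was preincubated 10 min at RT with compound (up to 57.5 uM final), then substrate plus GAPDH/TPI/NAD/arsenate coupling system with diaphorase/resazurin was added; resorufin fluorescence (525/598 nm) was read after 20 min.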
LmPK inhibitor: qHTS Assay for Inhibitors of Leishmania Mexicana Pyruvate Kinase (LmPK); Q27686; purified LmPK, Kinase-Glo ATP luminescence, 1 h; Potency, µM (doses to about 57.5 µM), usual class: inhibitors; 290,000 tested, 0.37% active; AID 1721, 2009
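0.1 nM LmPK, 0.5 mM PEP, 0.1 mM ADP; 50 mM imidazole pH 7.2, 7 mM MgCl2, 50 mM KCl; 1 h RT. Kinase-Glo luminescence readout, normalized to no-enzyme (full inhibition) and uninhibited wells.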
RE007 growth inh: qHTS Assay for Inhibitors of the HIV-1 protein Vpr | AID 651644, 2012 | 360,000 tested, 0.21% active | S. pombe RE007 Vpr strain, BacTiter-Glo ATP luminescence, 24 h | Potency, µM (series often up to 92.2 µM), actives largely listed as inhibitors; active = well fitted falling curve with a large enough effect; inconclusive = small, poorly fitted or top-dose-only effect; inactive = no such curve, though single readings can be large or run the other way; also: nearly all actives have a fitted effect of over 50% in size
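Fission yeast RE007 carrying one integrated HIV-1 vpr copy, seeded at OD 0.01 in PMG+AL medium with 23 nL pinned compound. Grown 24 h at 30 degrees; viability read by BacTiter-Glo luminescence after 5 min.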
Tb PYK inh: qHTS of Trypanosoma Brucei Inhibitors. TbPYK enzyme, Kinase-Glo Plus ATP luminescence, 45 min. Potency, µM (series often up to 76.8 µM), usual class: inhibitors. 410,000 tested, 0.12% active. AID 624173, 2012; also: nearly all actives have a fitted effect of over 50% in size
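Assay buffer: 50 mM TEA pH 7.2, 100 mM KCl, 10 mM MgCl2, 0.05% BSA, 0.01% Tween-20. Pyruvate kinase from T. brucei plus substrate met compound, then ADP (130 uM final). Luminescence was read post 45 min RT.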
Large screens that a line does not name were inactive. This is one part of a sample in which hits are shown more often than they occur. Unless noted, calls follow the shape of the dose curve; as a rule, active = well fitted curve in the direction sought with a large enough effect; inconclusive = small, poorly fitted or top-dose-only effect, or another doubt; inactive = no such curve, though single readings can be large; an effect the other way counts as inactive or inconclusive.

O=C(Nc1ccc(-c2nnco2)cc1)c1ccccc1	Shiga inhibitor 68, Cycloheximide cs 14
COc1ccc(C(=O)c2sc(Nc3ccccc3)nc2C)cc1	none
COc1ccc(C(=O)c2oc3ccccc3c2NC(=O)c2cccc(OC)c2)cc1	none (no result: Shiga inhibitor, Cycloheximide cs, Giardia FBPA inh, LmPK inhibitor, RE007 growth inh)
Cc1ccc(NC(=O)OCCNC(=O)OC(C)C)cc1	Shiga inhibitor 80.8, Cycloheximide cs 41.7
Cc1ccc(CCNC(=O)C2CCCN(C(=O)c3cc4sccc4n3C)C2)cc1 (configuration not stated)	Tb PYK inh 8.9µM
Cc1ccnc(NC2CCCCC2)c1	Shiga inhibitor 109, Cycloheximide cs 31
COc1ccc(NC(=O)c2cc(Br)c(Br)s2)cn1	Shiga inhibitor 91, Cycloheximide cs 24, Giardia FBPA inh inconclusive
O=S(=O)(c1ccc(F)cc1)N1CCCc2ccccc21	Cycloheximide cs 31 (no result: Shiga inhibitor, RE007 growth inh, Tb PYK inh)
C=CCn1c(CCSCc2ccc(OC)c(C)c2)n[nH]c1=S	Tb PYK inh 7.9µM
CC(=O)c1sc(NC(=O)c2ccccc2F)nc1-c1ccccc1	Shiga inhibitor 133.8, Cycloheximide cs 43.4
Cc1ccc(C(=O)c2cc(Br)ccc2N)cc1	Shiga inhibitor 45, Cycloheximide cs 22, RE007 growth inh inconclusive
CCOc1ccc2nc(N3CCC(C(=O)N4CCN(C5CCCCC5)CC4)CC3)sc2c1	Shiga inhibitor 64, Cycloheximide cs 48
CC(C)(C)c1cc(NC(=O)COC(=O)c2ccc3c(=O)n4c(nc3c2)CCC4)n(-c2ccccc2)n1	Cycloheximide cs 16
COc1ccc(NC(=S)NC(=O)/C=C/c2ccco2)c(OC)c1	none (no result: Shiga inhibitor)
CCCCCCC(=O)Nc1ccc2nc3c(=O)n(C)c(=O)n(C)c3nc2c1C	none (no result: Shiga inhibitor, Cycloheximide cs, Giardia FBPA inh, LmPK inhibitor, RE007 growth inh)
Cc1ccc(C)c(N(C)S(=O)(=O)c2ccc3[nH]cc(C(=O)NC4CCCC4)c(=O)c3c2)c1	none (no result: Shiga inhibitor, Cycloheximide cs, Giardia FBPA inh, LmPK inhibitor, RE007 growth inh)
CCCCCCN(C(=O)CCCCCN1C(=O)NC(C2CC2)C(C(=O)OCc2ccccc2)=C1C)C(C(=O)NCCCC)c1ccc(OCC(=O)OC)c(C(=O)OC)c1 (configuration not stated)	none (no result: Shiga inhibitor, Cycloheximide cs, LmPK inhibitor, RE007 growth inh, Tb PYK inh)
Clc1ccc(-c2nc3ccncc3[nH]2)cc1	Shiga inhibitor 59, Cycloheximide cs 82, LmPK inhibitor 14µM, RE007 growth inh 40µM
CCOC(=O)C(C)NC(=O)c1cc2c(=O)[nH]c3ccc(C)cc3c2s1 (configuration not stated)	none (no result: Shiga inhibitor, Cycloheximide cs, Giardia FBPA inh, LmPK inhibitor, RE007 growth inh)
COc1ccc(C(=O)c2oc3ccccc3c2N)cc1	Shiga inhibitor active, Cycloheximide cs 93.0
Cc1ccc(NC(=O)CN2C(=O)CSc3ccc(S(=O)(=O)N4CCCC4)cc32)c(C)c1	none (no result: Shiga inhibitor, Cycloheximide cs, Giardia FBPA inh, LmPK inhibitor, RE007 growth inh)
Cc1cc(C(=O)COC(=O)c2n[nH]c3ccccc23)c(C)n1C	Shiga inhibitor 62.5, Cycloheximide cs 46.7, LmPK inhibitor inconclusive
O=C(c1ccco1)N1CCC2(CCCN(c3ccccn3)C2)CC1	none (no result: Shiga inhibitor, Cycloheximide cs, LmPK inhibitor, RE007 growth inh)
Cc1cc(C)cc(NC(=O)Nc2ccc(-n3ccc(C(F)(F)F)n3)cc2)c1	none
Cc1cccc(Cn2cc(C(=O)Nc3ccc(F)c(C(F)(F)F)c3)ccc2=O)c1	none (no result: Shiga inhibitor, Cycloheximide cs, Giardia FBPA inh, LmPK inhibitor, RE007 growth inh)
Cc1cc(C)c(OCC(=O)N(Cc2ccc(N(C)C)cc2)Cc2ccco2)c(C)c1	none (no result: Shiga inhibitor, Cycloheximide cs, Giardia FBPA inh, LmPK inhibitor, RE007 growth inh)
[O-]/[N+](=C\c1ccncc1)c1ccc(Br)cc1	Cycloheximide cs 17
Cc1nc(Cl)sc1C(=O)Nc1cccc(C(F)(F)F)c1	none (no result: Shiga inhibitor, Cycloheximide cs, Giardia FBPA inh, LmPK inhibitor)
NS(=O)(=O)c1ccc(N2C(=O)C(=O)/C(=C(/O)c3ccccc3)C2c2ccc(Cl)cc2)cc1 (configuration not stated)	Cycloheximide cs 11
CCOc1cccc(C(=O)Nc2ccc(-c3nc4cc(C)cc(C)c4o3)cc2)c1	none (no result: Shiga inhibitor, Cycloheximide cs, Giardia FBPA inh, LmPK inhibitor, RE007 growth inh)
COc1ccc(S(=O)(=O)NCC(c2ccc(N(C)C)cc2)N2CCCC2)cc1F (configuration not stated)	none (no result: Shiga inhibitor, Cycloheximide cs, Giardia FBPA inh, LmPK inhibitor, RE007 growth inh)
COc1cccc(Nc2nc(N)nc(CCl)n2)c1	Shiga inhibitor 146, Cycloheximide cs 57
COc1ccccc1NC(=O)COC(=O)/C=C/c1ccc2c(c1)OCO2	Shiga inhibitor 84, Cycloheximide cs 52
CCOc1ccc(CN(C(=O)c2ccccn2)c2ccc(OC)c(Cl)c2)cc1	Shiga inhibitor 64.4
COc1ccc(OCCCC(=O)ON=C(N)c2ccccc2Cl)cc1	none (no result: Shiga inhibitor, Cycloheximide cs, Giardia FBPA inh, LmPK inhibitor)
CCc1nnc(NC(=O)c2cccc(NC(=O)C(C)C)c2)s1	Cycloheximide cs 45
Cc1nnc(SCC(=O)c2cc(C)n(-c3ccc4c(c3)OCO4)c2C)s1	Shiga inhibitor 36, Cycloheximide cs 18, Giardia FBPA inh inconclusive
O=C(Nc1ccsc1C(=O)O)c1ccc(Cl)cc1	Shiga inhibitor 85, Cycloheximide cs 27
Cc1ccc(OCC(=O)Nc2ccc3c(c2)CCC3)c([N+](=O)[O-])n1	Shiga inhibitor 67, Cycloheximide cs 40
CCCCCc1ccc(-c2cn(CC3CCCCC3)nn2)cc1	none
CCCNC(=O)C1Cc2cc(S(=O)(=O)N3CCCCCC3)ccc2N1C(C)=O (configuration not stated)	none (no result: Shiga inhibitor, Cycloheximide cs, Giardia FBPA inh, LmPK inhibitor, RE007 growth inh)
COc1cc(OC)cc(C(=O)NC2CCSc3ccccc32)c1 (configuration not stated)	none (no result: Giardia FBPA inh)
CCCOC1CCCN(C(=O)c2ccc(OC)c(OC3CCN(C(C)C)CC3)c2)C1 (configuration not stated)	Cycloheximide cs 19
N/C(=N\OC(=O)Cc1ccccc1[N+](=O)[O-])c1cccc(Br)c1	Cycloheximide cs 18.4
Cc1cc(C)cc(N2CCn3c2nc2c3c(=O)n(CCCc3ccccc3)c(=O)n2C)c1	none (no result: Shiga inhibitor, Cycloheximide cs, Giardia FBPA inh, LmPK inhibitor, RE007 growth inh)
Cc1cccc(Cc2nnc(CCC(=O)NCc3cnc4ccccn34)o2)c1	none
COc1ccc(C2C3=C(CCCC3=O)Nc3ccc4ncccc4c32)cc1OC (configuration not stated)	Cycloheximide cs 35.0
Cc1ccc(C2=C(O)c3ccccc3C(=O)C2=O)cc1	Giardia FBPA inh inconclusive, RE007 growth inh inconclusive
CCOc1ccc(NC(=O)C(C)Sc2nccn2C)cc1 (configuration not stated)	Cycloheximide cs 16.9
O=C(c1ccccc1)c1coc2c1C(=O)c1ccccc1C2=O	Shiga inhibitor 94, Cycloheximide cs 33, RE007 growth inh inconclusive
CC(=O)N[C@@H](CC(C)C)C(=O)N[C@@H](CC(C)C)C(=O)N[C@H](C=O)CCCN=C(N)N	none (no result: LmPK inhibitor, RE007 growth inh, Tb PYK inh)
CSc1ccccc1OCc1cc(C(=O)NCCC2=CCCCC2)no1	Shiga inhibitor 28
CCCCc1cc(=O)oc2cc(C)cc(OCC(=O)NCc3cccnc3)c12	none (no result: Giardia FBPA inh)
O=C(Nc1nnc(C2CC2)s1)c1ccco1	Shiga inhibitor 107, Cycloheximide cs 29, LmPK inhibitor inconclusive
COc1ccc(Oc2ncc3nc(C)c(=O)n(Cc4ccc(F)cc4)c3n2)cc1	none (no result: Shiga inhibitor, Cycloheximide cs, LmPK inhibitor, RE007 growth inh)
C=CCC(C)(O)CCc1ccccc1 (configuration not stated)	none (no result: Shiga inhibitor, Cycloheximide cs, LmPK inhibitor, RE007 growth inh, Tb PYK inh)
COc1ccc(-c2nn3c(-c4ccccc4)nnc3s2)cc1	none
Cc1sc(NC(=O)c2cccs2)nc1-c1ccccc1	Cycloheximide cs 33.7, RE007 growth inh inconclusive
